Most compounds without a hit are left out; they make up all but 13% or so of the library.
FMDV antiviral = blocks foot and mouth disease virus; FMDV antiviral cell-based qHTS; Potency, µM (top dose mostly 57.9 µM), without a hit: at the highest dose activity change, negative = inhibition, most hits filed as inhibitors; 410,000 tested, 1.2% active; calls by dose curve; tested in HEK293T cells; also: read-out not given here; potency is read from the fitted curve at half-maximal effect; % is scaled to controls: 0 for no effect and ±100 for the full control effect; nearly all actives have a fitted effect of over 45% in size
Shiga toxin inh = blocks Shiga toxin action in Vero cells | Vero cells, Shiga toxin protein synthesis inhibition reporter | inhibition, % at 38.7 µM | 290,000 tested, 9.2% active | AID 2315; in the data active = inhibition mostly above about 28%, no sharp cut-off; inactive = mostly below about 43%; also: 0% is about no effect
MARV entry inh = blocks Marburg virus binding to or entry into cells. Marburg virus pseudotyped entry inhibition, cell reporter. Potency, µM (highest dose often 37.8 µM), inactives show at the highest dose activity change, negative = inhibition, usual class: inhibitors. 300,000 tested, 1.8% active. AID 540276; calls by dose curve; tested in HEK293 cells; also: potency is read from the fitted curve at half-maximal effect; % is scaled to controls: 0 for no effect and ±100 for the full control effect
CHX counter = counter-screen for Shiga toxin inhibitors: cycloheximide protein synthesis inhibition; AID 2314; 300,000 tested, 12% active; cell reporter, cycloheximide protein synthesis inhibition counterscreen; max response, %; in the data active = max response mostly above about 13%, no sharp cut-off; inactive = mostly below about 14%; also: read at 38.3 µM for the half of the compounds with a filed dose; 0% is about no effect
HCV inhibitor = blocks hepatitis C virus | Huh7.5.1 HCVcc-Cre infection, luciferase reporter, 44 h | Potency, µM (highest dose often 41.8 µM), for the others: at the top dose activity change, negative = inhibition, hits mostly inhibitors | 340,000 tested, 3.4% active; active = well fitted inhibition curve with a large enough effect; inconclusive = small, poorly fitted or top-dose-only effect, or another doubt; inactive = no such curve, though single readings can be large or run the other way; also: potency is read from the fitted curve at half-maximal effect; % is scaled to controls: 0 for no effect and ±100 for the full control effect
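Infectious HCVcc-Cre (~0.5 moi) was added to cells just after compound, with cells seeded 4 h earlier at 1,000 per well. Luciferase activity after 44 h culture reported infection; substrate was incubated 15 min at room temperature before reading.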
Lassa entry inh = blocks Lassa virus binding to or entry into cells. Lassa virus pseudotype entry inhibition, cell reporter. Potency, µM (series often up to 37.9 µM), for the others: at the top dose activity change, negative = inhibition, actives largely listed as inhibitors. 300,000 tested, 1.2% active. AID 540256; calls by dose curve; tested in HEK293 cells; also: potency is read from the fitted curve at half-maximal effect; % is scaled to controls: 0 for no effect and ±100 for the full control effect; nearly all actives have a fitted effect of over 50% in size
An asterisk follows results filed as active; ? = inconclusive; . = not tested or not shown; [ ] = remark or other dose.

SMILES	FMDV antiviral	Shiga toxin inh	MARV entry inh	CHX counter	HCV inhibitor	Lassa entry inh
Fc1ccccc1NC(=S)NCCc1cccc(Cl)c1	5.4%	77.6*	-19.7%[46.1 µM]	40.3*	-13.0%	-1.5%[46.1 µM]
CC(C)OC(=O)c1cc2ccccc2[nH]1	16.9%	53.9*	9.1%	23.3*	-0.3%	3.4%
CC(C)c1ccc(OCC(O)CNC(C)c2ccccc2)cc1 (configuration not stated)	-11.1%	4.8	?	-2.0	?	?
CCOc1ccc(N2C(=O)N(Cc3ccc(C)cc3C)c3ccccc3S2(=O)=O)cc1	-13.1%	.	.	.	.	0.2%[46.1 µM]
CC1CC[C@@]2(OC1)OC1C(O)C3C4CC[C@H]5CC(O[C@@H]6O[C@@H](CO)[C@H](OC7OC(CO)C(O)C(OC8OCC(O)C(O)[C@H]8O)[C@@H]7O[C@@H]7OC(CO)[C@H](O)[C@@H](O[C@@H]8OC(CO)C(O)C(O)C8O)C7O)C(O)C6O)C(O)C[C@]5(C)C4CC[C@]3(C)C1C2C (some centres not stated)	35.5µM*	.	.	.	.	.
CCCCc1c(-c2ccc(F)cc2)ncn1CCc1ccccc1OC	25.1µM*	.	.	.	.	.
O=C(Nc1ncccc1O)c1cccc(S(=O)(=O)N2CCCc3ccccc32)c1	39.0%	.	7.1%	.	10.4%	0.7%
O=C(Nc1ccccc1-c1nc2ccccc2s1)c1cccnc1Cl	-16.8%	26.6	-26.1%	-1.8	35.5µM*	-10.9%
CCc1cccc(NC(=O)CSc2nc3ccccc3nc2N2CCCCC2)c1	-11.8%	14.2	?	16.8	.	?
S=c1nc(-c2ccccc2)oc2c1CCCC2	21.5%	94.6*	-0.1%	59.6*	9.3%	?
Cc1ccccc1NC(=O)c1ccco1	-11.2%	.	.	-2.5	11.0%	.
CCOc1ccc(S(=O)(=O)n2cnc(C)c2)cc1	-17.4%	-5.1	.	-0.6	-18.4%	.
CCCn1cnc2c(SCc3ccc(Cl)cc3)nc(N)nc21	-18.1%	.	?	.	?	6.2%
COc1ccc(C(=O)Nc2ccc(C(=O)Nc3cccnc3)cc2)cc1	-23.0%	.	?	-1.5	-20.8%	?
O=c1c(OC2OC(CO)C(O)C(O)C2O)c(-c2ccc(O)c(O)c2)oc2cc(O)cc(O)c12 (configuration not stated)	-21.2%	-11.4	14.6µM*	-1.0	-10.7%[8.37 µM]	0.0%
C[n+]1cn(CC(O)COCc2ccccc2)c2ccccc21 (configuration not stated)	-6.8%	-11.3	3.7%	-1.3	14.7%	11.4%
Cc1ccc(NC(=O)Nc2ccccc2)nc1	91.7%	.	.	.	-21.8%	.
CN=C1S/C(=C\c2ccc(OCC(=O)OC)c(OC)c2)C(=O)N1C	43.6%	.	.	13.0*	-0.9%	.
CCn1cc(C2=NOC(C(=O)Nc3cccc(C(C)=O)c3)C2)c(C)n1 (configuration not stated)	?	-8.4	-29.8%	4.4	6.31µM*	-2.2%
COc1ccc(COC(=O)C2CC(=O)N(Cc3ccc(C)cc3)C2)cc1 (configuration not stated)	-17.0%	-13.4	19.3%	-1.8	.	4.7%
Cc1ccc(NC(=O)CSc2nccn2Cc2ccco2)cc1	3.2%	89.7*	18.0%	78.3*	23.2%	11.9%
COc1ccc(C(NC(=O)CN2C(=O)NC3(CCc4ccccc43)C2=O)c2ccccc2)cc1 (configuration not stated)	-8.7%	.	.	.	-28.6%	.
Nc1ccc(SCc2nc3cccc4c3n2CCC4)cc1	37.3%	55.2*	.	25.1*	-8.6%	.
O=C(/C=C/c1ccccc1)Nc1cccc(C(=O)NCCc2ccccc2)c1	-29.3%	.	.	.	?	.
CCn1c(-c2ccc(-c3ccccc3)cc2)c[nH]c1=S	1.8%	11.4	-8.0%	8.0	10µM*	?
COc1ccc(-c2ocnc2C(=O)NCc2nn(-c3ccccc3)nc2C)cc1	-49.7%	7.0	.	1.2	2.51µM*	.
Cc1cc(=O)oc(C)c1C(=O)N[C@@H](Cc1ccccc1)C(=O)O	-10.9%	-6.4	.	7.9	16.5%	.
Cn1nc(C(=O)OCC(=O)Nc2ccc(Cl)cc2Cl)c2ccccc2c1=O	-0.7%	.	.	.	9.6%	.

Screening data: PubChem, National Center for Advancing Translational Sciences (NCATS)
